# Screening results deposited in PubChem by National Center for Advancing Translational Sciences (NCATS).
# An excerpt weighted towards active compounds, which were near 9.2% of everything screened.
# ELG1 repair inh – ELG1-dependent DNA repair inhibition; AID 504467; HEK293T ELG1-luciferase reporter, luminescence, 16 h; DNA damage induced by 5-fluorouridine; Potency, µM (highest dose often 46.1 µM), without a hit: top-dose activity change, negative = inhibition, actives largely listed as inhibitors; 2.3% of 330,000 active; further: on the % scale 0 is the no-effect control and ±100 the full control effect; nearly all actives have a fitted effect of over 55% in size
#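 Overnight (16 hr) co-exposure of 2,000 cells/well to 5-fluorouridine and compound at 37 °C preceded detection. Luciferase was quantified via ONE-Glo luminescence; loss of signal denotes inhibition.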
# Rab9 prom act – activates the Rab9 promoter; Huh7 Rab9 promoter-luciferase reporter, luminescence, 24 h; Potency, µM (highest dose often 9.22 µM), for inactives: at the top dose activation, negative = inhibition, hits mostly activators; 2.8% of 320,000 active; further: % of control where 0% means no effect; nearly all actives have a fitted effect of over 60% in size
#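 Luciferase signal after 10 min detection reagent at ambient indicates Rab9 promoter upregulation; stably transfected Huh7 cells were treated 24 h with compound in DMSO at 37 °C, 5% CO2.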
# FLuc counter – firefly luciferase modulation, counter-screen for miR-21 project. P08659. purified FLuc, Km substrates, luminescence inhibition. Potency, µM (doses to about 57.5 µM), for the others: top-dose activity change, negative = inhibition, hits mostly inhibitors. 6.9% of 360,000 active. AID 588342;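 further: plate controls were vehicle for no effect and reference inhibitor for full effect; nearly all actives have a fitted effect of over 55% in size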
# Target sequence (P08659 whole entry, looked up): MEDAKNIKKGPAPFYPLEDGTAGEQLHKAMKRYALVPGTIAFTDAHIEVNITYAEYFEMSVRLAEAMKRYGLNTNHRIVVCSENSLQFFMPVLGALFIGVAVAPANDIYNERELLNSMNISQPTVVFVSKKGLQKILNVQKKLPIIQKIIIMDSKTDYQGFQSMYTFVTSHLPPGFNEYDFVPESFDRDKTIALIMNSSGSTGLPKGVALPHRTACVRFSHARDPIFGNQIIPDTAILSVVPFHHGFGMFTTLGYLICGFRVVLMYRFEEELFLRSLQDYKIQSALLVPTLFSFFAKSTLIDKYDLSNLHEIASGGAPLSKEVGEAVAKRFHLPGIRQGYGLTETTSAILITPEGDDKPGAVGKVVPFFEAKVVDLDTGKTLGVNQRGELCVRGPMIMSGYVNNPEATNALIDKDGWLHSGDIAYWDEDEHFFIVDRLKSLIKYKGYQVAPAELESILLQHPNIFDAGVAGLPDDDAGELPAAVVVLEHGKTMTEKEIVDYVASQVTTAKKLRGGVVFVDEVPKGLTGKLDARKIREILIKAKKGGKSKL
#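 Biochemical qHTS of compounds, final roughly 60 µM downward over six points, against 10 nM purified firefly luciferase using Km concentrations of substrates (10 uM D-luciferin, 10 uM ATP) in Tris acetate pH 7.5 buffer; luminescence output.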
# SMN2 splice up – enhancers of SMN2 splice variant expression. Potency, µM (highest dose often 46.1 µM), without a hit: at the highest dose activity change, positive = activation, most hits filed as activators. HEK293 SMN2-luciferase splicing reporter, luminescence, 30-36 h. AID 1458. 2.8% of 210,000 active; further: % of control where 0% means no effect; nearly all actives have a fitted effect of over 55% in size
#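 HEK293 cells carry an SMN2 […]–luciferase reporter in which exon 7 inclusion puts luciferase in frame. Cells were plated 10-12 h before compound addition, then incubated 30-36 h at 37C. ONE-Glo luminescence was read; sodium butyrate at 4.5 mM final served as control.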
# ELG1 genotoxic – inducers of genotoxicity in HEK293T ELG1-luciferase cells; Potency, µM (series often up to 46 µM), for inactives: top-dose activity change, positive = activation, hits mostly activators; HEK293T ELG1-luciferase reporter, luminescence, 16 h; 1.3% of 330,000 active; further: % of control where 0% means no effect; nearly all actives have a fitted effect of over 60% in size
#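 Reporter readout depends on ELG1 protein level, which increases with genetic stress. After 16 hr compound exposure at 37 °C, luciferase activity was quantified using ONE-Glo.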
# NPC1 promoter act – activators of NPC1 promoter; AID 485313; 2.4% of 320,000 active; Huh7 NPC1 promoter luciferase reporter, 24 h; Potency, µM (titrated, usually from 9.22 µM), for inactives: at the top dose activation, actives largely listed as activators; further: % of control where 0% means no effect; nearly all actives have a fitted effect of over 60% in size
#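 Readout is luciferase luminescence, reflecting NPC1 promoter activation in stably transfected Huh7 cells after 24 h compound exposure at 37 °C in reduced-serum medium with 10% FBS.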
# The depositor's hits bear a star; ? = inconclusive; · = no result shown; [ ] = dose if it differs, or a comment. The call rests on the fitted dose curve; in most records, active means well fitted curve in the direction sought with a large enough effect; inconclusive means small, poorly fitted or top-dose-only effect, or another doubt; inactive means no such curve, though single readings can be large; an effect the other way counts as inactive or inconclusive. Potency means the concentration at half of the fitted maximal effect.
SMILES,ELG1 repair inh,Rab9 prom act,FLuc counter,SMN2 splice up,ELG1 genotoxic,NPC1 promoter act
COc1cc(NC(=O)Cc2ccccc2)nc(OC)n1,0%,4%,-1%,·,5%,0%
COc1ccc(NS(=O)(=O)c2cc(NC(=O)c3ccc(Cl)cc3)ccc2N2CCOCC2)cc1,9.2µM*,·,·,·,-1%,·
COc1ccc(C)c2sc(NC(=O)c3ccc(S(=O)(=O)N4CCCCC4)cc3)nc12,·,·,-3%,·,·,·
Cc1ccc(C=C2C(=O)c3ccccc3C2=O)s1,0%,9%,0.85µM*,16%,?,1%
CCOc1ccc(NCc2nc3ccccc3n2CCOc2ccccc2)cc1,?,25%,12µM*,-43%,?,?
COc1ccc(NC(=O)CN(c2ccccc2)S(=O)(=O)N(C)C)cc1Cl,14%,-3%,1%,-10%,1%,-7%
CS(=O)(=O)Nc1ccc(-c2cn3cccnc3n2)cc1,?,6%[1.84 µM],?,·,9%,0%
COc1ccc(CNC(=O)C/C(C)=N/NC(=O)C23CC4CC(CC(C4)C2)C3)cc1,?,12%,5%,·,2%,1%
CC(=O)c1ccc(Nc2ccc(-c3ccccc3C)nn2)cc1,?,1.6µM*,9.5µM*,11µM*,?,?
Cc1ccc(NC(=O)c2c(NC(=O)C(F)(F)F)sc3c2CCCCC3)cc1,·,·,11µM*,-43%,·,·
N#Cc1c(NC(=O)c2nc3ncccn3n2)sc2c1CCCCC2,?,4.5µM*,13µM*,7.9µM*,2.3µM*,1.8µM*
COc1ccc2[nH]c3c4c(ccc3c2c1)C(=O)C=CC4=O,16µM*,-50%,?,·,5%,-14%
O=C(COc1ccc(Br)cc1)Nc1ccncc1,-21%,1%,?,8%,0%,-3%
O=C(O)CCn1ccc2cc(S(=O)(=O)N3CCCCC3)ccc21,·,·,-20%,-28%,·,·
CCOC(=O)N1CCC(NC(=O)c2ccc3c(c2)N(Cc2ccccc2)CCS3)CC1,15µM*,2%,0%,-54%,-22%,3%
Cc1ccc([N+](=O)[O-])cc1S(=O)(=O)Nc1cccc(-c2ccc(N3CCCC3)nn2)c1,?,15%,19µM*,·,1%,18%
COc1cc(C(=O)Nc2cccc(-c3nc4cc(C)ccc4o3)c2C)cc(OC)c1OC,30%,7%,0.95µM*,5%,11%,16%
O=C(CCc1nnc(-c2ccccc2)o1)NC1CCCCC1,?,?,17µM*,·,?,30%
Cc1ccc(S(=O)(=O)N=Nc2c(O)[nH]c3cc(O)c(C(=O)O)cc23)cc1,·,·,·,-9%[9.22 µM],·,·
COc1cc(N2Cc3ccccc3C2)ccc1C=O,?,?,21µM*,·,4µM*,?
N#Cc1ccccc1Cn1cc(/C=C/[N+](=O)[O-])c2ccccc21,21µM*,-9%,-18%,-65%,-7%,1%
COc1cccc(C(=O)Nc2nc(-c3ccc4c(c3)OCO4)cs2)c1,13%,-4%,17µM*,-18%,15%,4%
Cc1ccccc1C1=N/C(=C/c2cccs2)C(=O)O1,22%,3%,3.4µM*,-21%,0%,0%
COc1cccc(NC(=O)Nc2cc(-c3cn4cccnc4n3)ccc2C)c1,·,·,-15%,12%,·,·
O=C(Nc1cccc(-c2cn3cccnc3n2)c1)c1cccs1,-7%,-3%,?,13%,1%,0%
Cc1ccc(O)c(NC(=S)NC(=O)CC(C)C)c1,?,?,17µM*,13µM*,?,?
CN(C)c1ccc(C(=O)c2ccc(N(C)C)c3ccccc23)cc1,?,-19%,15µM*,?,?,-7%
COc1ccc(/C=C/C(=O)NC(=S)Nc2ccc(N3CCN(C(C)=O)CC3)cc2)cc1,0%,-6%,-3%,·,0%,-19%
NS(=O)(=O)c1ccc(CCNC(=O)Cn2c(-c3cccs3)cc3ccccc32)cc1,·,·,0%,·,·,·
